# Only some compounds are listed: those with a hit (about 11% of all), similar ones and a draw of the others.
# AmpC detergent – blocks E. coli AmpC beta-lactamase in detergent assay; actives 0.041% (n = 370,000); Potency, µM (series often up to 114 µM), for the others: at the highest dose activity change, negative = inhibition, actives largely listed as inhibitors; AID 485294; P00811; AmpC hydrolysis of nitrocefin, absorbance 480 nm, 0.01% Triton;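 also: 0% = no-compound wells and -100% = no-enzyme wells; nearly all actives have a fitted effect of over 25% in size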
# Target sequence (P00811 whole entry, looked up): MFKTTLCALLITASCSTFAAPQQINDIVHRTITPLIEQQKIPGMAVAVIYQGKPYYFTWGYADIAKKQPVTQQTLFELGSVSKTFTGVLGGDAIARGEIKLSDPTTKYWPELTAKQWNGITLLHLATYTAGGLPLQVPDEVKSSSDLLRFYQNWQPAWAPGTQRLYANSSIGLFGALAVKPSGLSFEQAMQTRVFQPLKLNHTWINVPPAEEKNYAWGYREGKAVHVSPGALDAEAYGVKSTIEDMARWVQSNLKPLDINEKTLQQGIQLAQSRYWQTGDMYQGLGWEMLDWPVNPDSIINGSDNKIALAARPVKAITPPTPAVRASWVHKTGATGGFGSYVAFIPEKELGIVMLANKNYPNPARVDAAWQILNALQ
#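 20 mM phosphate pH 7.0 + 0.01% (detergent screen) or 0.0001% Triton X-100; 5.3 nM AmpC reagent; cpd preinc 15 min RT; nitrocefin (800 uM stock) to start; A480 q20 s × 4 min; Activity was normalised to no-enzyme and no-compound control wells.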
# HCV inh – HCV inhibition; Huh7.5.1 HCVcc-Cre infection, luciferase reporter, 44 h; Potency, µM (titrated, usually from 41.8 µM), without a hit: at the top dose activity change, negative = inhibition, hits mostly inhibitors; actives 3.4% (n = 340,000); AID 651820
#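 Whole-lifecycle infectious HCVcc-Cre system; cells 1,000/well, compound then virus (~0.5 moi) added 4 h after plating, 44 h culture. Luciferase read 15 sec following 15 min substrate incubation, room temp.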
# AMA1 RON2 block – AMA1-RON2 (P. falciparum) interaction inhibition; AlphaScreen AMA1-biotinylated RON2 peptide binding; Potency, µM (series often up to 58.2 µM), without a hit: top-dose activity change, negative = inhibition, hits mostly inhibitors; actives 0.2% (n = 360,000); AID 720542;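 also: 0% = vehicle wells and -100% = peptide control; nearly all actives have a fitted effect of over 45% in size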
#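 AMA1 (3D7) with his tag at 25 nM final met compounds first, then biotinylated RON2 peptide at 25 nM; detection used donor plus acceptor beads, 10 µg/mL apiece, read by AlphaScreen after 30 min at room temperature.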
# AmpC inh no detg – inhibitors of E. coli AmpC beta-lactamase without detergent | P00811 | AmpC nitrocefin hydrolysis, absorbance 480 nm, 0.0001% Triton | Potency, µM (top dose mostly 57.1 µM), for inactives: top-dose activity change, negative = inhibition, most hits filed as inhibitors | actives 0.52% (n = 330,000) | AID 485341;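 also: plate controls were no compound for no effect and no enzyme for full effect; nearly all actives have a fitted effect of over 20% in size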
#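 20 mM phosphate pH 7.0 + 0.01% (detergent screen) or 0.0001% Triton X-100; 5.3 nM AmpC reagent; cpd preinc 15 min RT; nitrocefin (800 uM stock) to start; A480 q20 s × 4 min; Activity was normalised to no-enzyme and no-compound control wells.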
# Pf growth 96h – P. falciparum growth inhibition at 96 hours; AID 504834; Potency, µM (doses to about 28.7 µM), without a hit: top-dose activity change, negative = inhibition, hits mostly inhibitors; actives 6.9% (n = 320,000); P. falciparum luciferase reporter growth, 96 h
#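 Parasite growth measured via integrated firefly luciferase reporter in P. falciparum. Infected erythrocytes at 2% hematocrit, 0.05% parasitemia final were treated 96 hours at 37 C under 5% CO2, and luminescence was read.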
# Pf growth 48h – P. falciparum growth inhibition at 48 hours (one generation). actives 5.9% (n = 310,000). Potency, µM (top dose mostly 28.7 µM), without a hit: at the top dose activity change, negative = inhibition, actives largely listed as inhibitors. P. falciparum luciferase growth in erythrocytes, 48 h
#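 Firefly luciferase activity from engineered P. falciparum reports growth; inhibitors lower the luminescent signal. Cultures contained 2% hematocrit erythrocytes at 0.1% final parasitemia.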
# * = called active by the depositor; ? = inconclusive; . = no result given; [ ] = remark or other dose. Calls follow the shape of the dose curve; as a rule, active = well fitted curve in the direction sought with a large enough effect; inconclusive = small, poorly fitted or top-dose-only effect, or another doubt; inactive = no such curve, though single readings can be large; an effect the other way counts as inactive or inconclusive. Unless noted, % is scaled to controls: 0 for no effect and ±100 for the full control effect; potency is read from the fitted curve at half-maximal effect.
SMILES,AmpC detergent,HCV inh,AMA1 RON2 block,AmpC inh no detg,Pf growth 96h,Pf growth 48h
CC(C)(C)c1ccc(C(=O)N2CCCN(c3ccc([N+](=O)[O-])cn3)CC2)cc1,12%,?,-18%,129%,12µM*,?
COc1ccc(S(=O)(=O)N(CC(=O)N2CCC(C)CC2)c2ccc(C)cc2)cc1,-11%,.,.,.,.,.
CN(CC(=O)Nc1ccc(S(=O)(=O)N2CCCC2)cc1)CC(=O)Nc1ccc(F)c(F)c1F,-6%,?,42%,48%,?,10µM*
CCCc1cc(=O)oc2cc(C)cc(OCC(=O)Nc3ccccn3)c12,3%,?,-1%,-17%,0.66µM*,0.93µM*
Cc1ccccc1OCc1ccc(-c2nc(C#N)c(N3CCN(c4ccccc4)CC3)o2)o1,0%,.,.,.,.,.
COc1ccc(-c2csc(Nc3ncccn3)n2)cc1C,-9%,4%,-12%,7%,16%,93%
O=C(C1CCC(CNS(=O)(=O)c2cccs2)CC1)N1CCN(c2ccc(Cl)cc2)CC1 (stereo not drawn),0%,3.5µM*,-2%,12%,177%,-18%
CN(Cc1c(F)cccc1Cl)C(=O)c1ccc(NC(=O)CC2SC(N3CCCC3)=NC2=O)cc1 (stereo not drawn),0%,9%,-2%,142%,?,10µM*
COc1ccccc1Cn1c(CNS(=O)(=O)c2c(C)cc(C)cc2C)nc2cccnc21,0%,.,.,.,.,.
COc1cccc(S(=O)(=O)Nc2ccc(C(=O)Nc3ccncc3)cc2)c1,0%,-11%,26%,-36%,8.3µM*,-24%
CCCCNC(=O)C1C2C=CC3(CN(Cc4ccc(C)cc4)C(=O)C13)O2 (stereo not drawn),0%,20%,1%,4%,10µM*,1%
CCOC(=O)C1CCCN(C(=O)c2cc(Cl)ccc2NC(=O)C2=C(C)OCCS2)C1 (stereo not drawn),1%,7%,12%,42%,1%,13µM*
CCOC(=O)C(=O)c1csc(NC(=O)COc2ccc(N(C)S(=O)(=O)c3ccc(F)cc3)cc2)n1,-17%,0%,22%,-27%,7%,.
CCN(CC)CCN(C(=O)c1ccc(C(=O)OC)cc1)c1nc2ccc(Cl)cc2s1,21%,.,.,.,.,.
CCCN(c1ccc(C(C)C)cc1)S(=O)(=O)c1ccc2c(c1)n(C)c(=O)c(=O)n2C,1%,.,.,.,.,.
CCOC(=O)C1(CCOc2ccccc2)CCN(Cc2ccc(C)s2)CC1,-10%,?,2%,39%,10µM*,13µM*
CC(C)(C)C(=O)Nc1cccc(-c2nnc(-c3cccc(NC(=O)C(C)(C)C)c3)o2)c1,-8%,-4%,12%,-25%,?,4.7µM*
COc1ccc(Cn2c(CCC(=O)NCc3ccc(Cl)cc3)nc3cccnc32)cc1,23%,.,.,.,.,.
NC(N)=N/N=C/c1ccc(OCc2ccccc2Cl)cc1,-7%,?,10%,-25%,0.13µM*,0.15µM*

# Source: PubChem BioAssay (National Center for Advancing Translational Sciences (NCATS))
